We go through 40 molecules from PubChem BioAssay (NCATS).

Results filed as inconclusive are left out. Activity calls are given as the source filed them. Calls follow the shape of the full dose curve.
Potency is read from the fitted curve at half-maximal effect.

A short description of this experiment: A High-Content qHTS Against Drug Library for the Identification of Small Molecules that Inhibit DYT1 Early Onset Primary Dystonia-Associated Cell Pathology (AID 1645839). Particulars: HEK293 Flp-In EGFP-delE TorsinA, punctate imaging, 48 h; series mostly up to 46.1 µM; % pathology change, negative = correction: at the top concentration. An excerpt:
Nicole Calakos M.D., Ph.D.
Duke University School of Medicine, Durham, NC
In DYT1 dystonia due to delGAG in the TOR1A gene, there is a robust and widely replicated finding of TorsinA protein mislocalization caused when the mutant protein is in excess of the wildtype protein (1-7). Stable HEK293 cell lines were created that replicate this phenomenon. Inducible expression of an EGFP-hu delE TorsinA encoding cDNA causes pronounced punctate cellular distribution. […] This phenotypic difference in EGFP-huTorsinA fusion protein distribution serves as an indicator of cell pathology. […] RNAi screen results with the assay were validated in DYT1 patient cell phenotypes, intersected with a known dystonia gene, and led to discovery of new human genetic dystonia associations.
The bioassay described herein is a high-content image screen with two readouts. The "%pathology" readout is the primary qHTS data channel, while the "cellcount" is the counterscreen qHTS channel. Desired active compounds are those that show inhibition in %pathology channel but no activity or minimal toxicity in cellcount readout.
1. Kustedjo, K., Bracey, M.H., and Cravatt, B.F. (2000). […] J. Biol. Chem. 275, 27933 - 27939.
2. Bragg, D.C., Kaufman, C.A., Kock, N., and Breakefield, X.O. (2004). Inhibition of N-linked glycosylation prevents inclusion formation by the dystonia-related mutant form of torsinA. Mol. Cell. Neurosci. 27, 417 - 426.
3. Gonzalez-Alegre, P., and Paulson, H.L. (2004). Aberrant Cellular Behavior of Mutant TorsinA Implicates Nuclear Envelope Dysfunction in DYT1 Dystonia. J. Neurosci. 24, 2593 - 2601.
4. Goodchild, R.E., and Dauer, W.T. (2004). Mislocalization to the nuclear envelope: an effect of the dystonia-causing torsinA mutation. Proc. Natl. Acad. Sci. U. S. A. 101, 847 - 852.
5. Kock, N., Allchorne, A.J., Sena-Esteves, M., Woolf, C.J., and Breakefield, X.O. (2006). RNAi blocks DYT1 mutant torsinA inclusions in neurons. Neurosci. Lett. 395, 201 - 205.
6. Hewett, J.W., Nery, F.C., Niland, B., Ge, P., Tan, P., Hadwiger, P., Tannous, B.A., Sah, D.W.Y., and Breakefield, X.O. (2008). siRNA knock-down of mutant torsinA restores processing through secretory pathway in DYT1 dystonia cells. Hum. Mol. Genet. 17, 1436 - 1445.
7. Calakos, N., Patel, V.D., Gottron, M., Wang, G., Tran-Viet, K.N., Brewington, D., Beyer, J.L., Steffens, D.C., Krishnan, R.R., and Zuchner, S. (2010). Functional evidence implicating a novel TOR1A mutation in idiopathic, late-onset focal dystonia. J. Med. Genet. 47, 646 - 650.
8. Rittiner* JE, Caffall* ZF, Hernandez-Martinez R, Sanderson SM, Pearson JL, Tsukayama KK, Liu AY, Xiao C, Tracy S, Shipman MK, Hickey P, Johnson J, Scott B, Stacy M, Saunders-Pullman R, Bressman S, Simonyan K, Sharma N, Ozelius LJ, Cirulli ET, Calakos N. Functional Genomic Analyses of Mendelian and Sporadic Disease Identify Impaired eIF2alpha Signaling as a Generalizable Mechanism for Dystonia. Neuron. 2016 Dec 21;92(6):1238-1251. doi: 10.1016/j.neuron.2016.11.012. Epub 2016 Dec 8. PMID: 27939583; PMCID: PMC5320521.
High-content, High-throughput Drug Screening Assay
The TorsinA mislocalization assay was modified from the previously published assay to accommodate compound testing in 1536 well format.1 Briefly, Flp-In T-REx 293 cells from Invitrogen in which a single copy of a cDNA is recombined into a specific genomic locus was used to create tetracycline-inducible expression of cDNA encoding either EGFP-hTOR1A (WT) or EGFP-delE hTOR1A (DYT1). WT and DYT1 cells were diluted to a concentration of 2 x 10^5 cells/mL in reduced serum media (DMEM High Glucose containing 1% tetracycline-tested FBS, 2 mM L-Glutamine, and 1% Penicillin/Streptomycin). 4 µl of WT cells and 4 µl of DTY1 cells were added to column 1 and columns 2-48, respectively, of a poly-D-lysine-coated, low base, black, clear bottom 1536 well plate (Corning, Corning, NY) using the BioRAPTR FRD Microfluidic Workstation (Beckman Coulter, Indianapolis, IN). The final cell number was 800 cells/well. […]
In general terms: Quantitative high-throughput screening tests each substance at several concentrations.
Consider `COc1ncnc(NS(=O)(=O)c2ccc(N)cc2)c1OC`, for which the “% pathology change, negative = correction” value (shortened to “% pathology change”) was 17.7% (inactive).

For the molecule `CNS(=O)(=O)Cc1ccc2[nH]cc(CCN(C)C)c2c1`, the “% pathology change” value was -5.4% (inactive).

`COc1ccc(C(=O)CC(=O)c2ccc(C(C)(C)C)cc2)cc1`: the “% pathology change” value is -0.591% (inactive).

As to `Cc1ncc([N+](=O)[O-])n1CCO`, the “% pathology change” value is 14.8% (inactive).

Consider `CN1CCN(c2c(F)cc3c(=O)c(C(=O)O)cn(CCF)c3c2F)CC1`, for which the “% pathology change” value was 8.82% (inactive).

Turning to `CC(C)(C)NC(=O)[C@H]1CC[C@H]2[C@@H]3CC[C@H]4NC(=O)C=C[C@]4(C)[C@H]3CC[C@]12C`, the “% pathology change” value was -16.5% (inactive).

Regarding `Cc1onc(-c2ccccc2Cl)c1C(=O)N[C@@H]1C(=O)N2[C@@H]1SC(C)(C)[C@@H]2C(=O)O`, the “% pathology change” value was 5.15% (inactive).

Take `COc1cccc(N(C)C(=S)Oc2ccc3c(c2)CCCC3)n1`: the “% pathology change” value is -1.12% (inactive).

With `COc1ccccc1OCC(O)COC(N)=O` (stereo not given), the “% pathology change” value is -4.06% (inactive).

For the molecule `CS(=O)(=O)c1ccc([C@@H](O)[C@@H](CO)NC(=O)C(Cl)Cl)cc1`, the “% pathology change” value was 10.8% (inactive).

Take `CCCCc1oc2ccc(NS(C)(=O)=O)cc2c1C(=O)c1ccc(OCCCN(CCCC)CCCC)cc1`: the Potency was 5.01 µM (active).

With `O=S(=O)(c1cccc2cnccc12)N1CCCNCC1`, the “% pathology change” value was 20.5% (inactive).

As to `Cc1ccnc2c1NC(=O)c1cccnc1N2C1CC1`, the “% pathology change” value was 10.6% (inactive).

For the molecule `Nc1[nH]c(=O)ncc1F`, the “% pathology change” value is 3.73% (inactive).

Consider `CC(N)C12CC3CC(CC(C3)C1)C2` (stereo not given), for which the “% pathology change” value is -9.03% (inactive).

For `COc1cc(NS(=O)(=O)c2ccc(N)cc2)nc(OC)n1`, the “% pathology change” value was 8.06% (inactive).

As for `CC[C@H](C)C(=O)O[C@H]1C[C@@H](C)C=C2C=C[C@H](C)[C@H](CC[C@@H]3C[C@@H](O)CC(=O)O3)[C@H]21`, the “% pathology change” value was -12.6% (inactive).

For `CCN[C@H]1C[C@H](C)S(=O)(=O)c2sc(S(N)(=O)=O)cc21`, the “% pathology change” value was -21.3% (inactive).

Turning to `CC(C)Cn1cnc2c(N)nc3ccccc3c21`, the “% pathology change” value is -20.9% [at 19.1 µM] (inactive).

Turning to `Nc1nc(F)nc2c1ncn2[C@@H]1O[C@H](CO)[C@@H](O)[C@@H]1O`, the “% pathology change” value was 8.12% (inactive).

For `N[C@@H](C(=O)N[C@@H]1C(=O)N2C(C(=O)O)=C(Cl)CS[C@H]12)c1ccccc1`, the % pathology change, negative = correction was 10.3% [at 9.22 µM] (inactive).

In the case of `Cc1cccc(Nc2ccncc2S(=O)(=O)NC(=O)NC(C)C)c1`, the “% pathology change” value is 9.57% (inactive).

`Clc1ccccc1CN1CCc2sccc2C1`: the “% pathology change” value is 0.942% (inactive).

Consider `COC(c1ccccc1)(c1ccccc1)[C@H](Oc1nc(C)cc(C)n1)C(=O)O`, for which the “% pathology change” value was 8.9% (inactive).

As for `COc1cc([C@@H]2c3cc4c(cc3[C@H](O)[C@H]3COC(=O)[C@H]23)OCO4)cc(OC)c1OC`, the “% pathology change” value is -65.6% (inactive).

Consider `CCCN[C@H]1CCc2nc(N)sc2C1`, for which the “% pathology change” value is -0.593% (inactive).

Consider `CN(C)CCc1c[nH]c2ccc(CS(=O)(=O)N3CCCC3)cc12`, for which the “% pathology change” value is 14.2% (inactive).

In the case of `CCn1cc(C(=O)O)c(=O)c2cc(F)c(N3CCNCC3)nc21`, the “% pathology change” value was 9.95% (inactive).

Regarding `COc1cc2c(Nc3ccc(Br)cc3F)ncnc2cc1OCC1CCN(C)CC1`, the “% pathology change” value was 3.12% (inactive).

As to `O=C(O)c1cc(=O)[nH]c(=O)[nH]1`, the “% pathology change” value was 7.2% (inactive).

Take `CC(=O)CC(c1ccccc1)c1c(O)c2ccccc2oc1=O` (stereo not given): the “% pathology change” value is 10.1% (inactive).

With `CNNCc1ccc(C(=O)NC(C)C)cc1`, the “% pathology change” value is 19.7% (inactive).

Regarding `C#CCN[C@@H]1CCc2ccccc21`, the “% pathology change” value is 1.15% (inactive).

For the molecule `Nc1nc(N)nc(-c2cc(Cl)ccc2Cl)n1`, the “% pathology change” value was 0.507% (inactive).

Take `CC(C)(C#N)c1cc(Cn2cncn2)cc(C(C)(C)C#N)c1`: the “% pathology change” value was 1.43% (inactive).

Turning to `C[C@@H](CN1CC(=O)NC(=O)C1)N1CC(=O)NC(=O)C1`, the “% pathology change” value is 16.2% (inactive).

Consider `CCn1cc(C(=O)O)c(=O)c2cc(F)c(N3CCNCC3)cc21`, for which the “% pathology change” value was 4.95% (inactive).

Turning to `CO[C@@H]1[C@@H](OC(N)=O)[C@@H](O)[C@H](Oc2ccc3c(O)c(NC(=O)c4ccc(O)c(CC=C(C)C)c4)c(=O)oc3c2C)OC1(C)C`, the “% pathology change” value was -4.22% (inactive).

For `CCC(C)(C)c1ccc(CC(C)CN2C[C@@H](C)O[C@@H](C)C2)cc1` (stereo not given in full), the “% pathology change” value was 3.74% (inactive).

As to `CC(=O)[C@H]1CC[C@H]2[C@@H]3CC=C4C[C@@H](O)CC[C@]4(C)[C@H]3CC[C@]12C`, the “% pathology change” value was 17.9% (inactive).
